About 79,000 compounds went through this panel and 15% of them were active in at least one assay; those are over-represented in the sample as a whole. Activity calls are given as the source filed them. No stated cut-off is given here; in the data, active means growth inhibition above about 70%; inactive means the rest.
Assay: NCI Yeast Anticancer Drug Screen. Data for the mgt1 strain (AID 153)
Details: S. cerevisiae mgt1 mutant growth inhibition, active compounds read high
Method: Growth inhibition of yeast strains with defined genetic alterations is measured as a screen for potential anti-cancer activity. Selected strains with alterations in DNA damage repair or cell cycle control were exposed to compounds and growth inhibition was measured relative to vehicle treated controls. The strain used in this assay is mgt1

Measured: growth inhibition

CCCCN(CCCC)c1ccc(N=Nc2ccc(S(=O)(=O)O)cc2)cc1
active: at 11.0 µM 92% | at 33.0 µM 97% | at 100.0 µM 97%
inactive: at 1.2 µM 19% | at 3.7 µM 39%

COC(=N)c1ccc(O)c(C)c1
inactive: at 1.2 µM -4% | at 3.7 µM -3% | at 11.0 µM -2% | at 33.0 µM -3% | at 100.0 µM -3%

Cc1cccc2c1C1c3c(C)cccc3C(CC(=O)O)CC1CC2 (stereo not given)
inactive: at 1.2 µM 0% | at 3.7 µM 47%
active: at 11.0 µM 98% | at 33.0 µM 97% | at 100.0 µM 92%

COC(=O)C1=C(C(=O)OC)CC(n2nnc(C(=O)OC)c2C(=O)OC)=CC1
inactive: at 1.2 µM -1% | at 3.7 µM 1% | at 11.0 µM -2% | at 33.0 µM -2% | at 100.0 µM -6%

CNC(=S)N/N=C(/C)CCC/C(C)=N/NC(=S)NC
inactive: at 1.2 µM 3% | at 3.7 µM 12% | at 11.0 µM 22% | at 33.0 µM 22% | at 100.0 µM 32%

O=C(c1cc(=O)c2ccc(O)cc2o1)c1ccc(Cl)cc1Cl
active: at 33.0 µM 89% | at 100.0 µM 90%
inactive: at 1.2 µM -9% | at 3.7 µM -18% | at 11.0 µM 21%

O=C(NCCCCN1CC2CCCC2C1)C(C1CCCCC1)C1CCCCC1 (stereo not given)
inactive: at 1.2 µM 4% | at 3.7 µM 5% | at 11.0 µM 40%
active: at 33.0 µM 94% | at 100.0 µM 98%

CCC(C)COC(=O)Nc1cccc(Cl)c1 (stereo not given)
inactive: at 1.2 µM -7% | at 3.7 µM 0% | at 11.0 µM -8% | at 33.0 µM 29%
active: at 100.0 µM 99%

Reference: PubChem BioAssay (NCI)
